PfHsp90 set2: growth inhibition of PfHsp90-expressing yeast, primary screen, antimalarial PfHsp90 inhibitor project, S. cerevisiae, BacTiter-Glo luminescence, single point, set 2 | BacTiter-Glo ATP, 48 h; yeast lacking PDR1 and PDR3 efflux regulators | inhibition, % at 9.4 µM | actives 0.32% (n = 310,000);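 active means every replicate shows inhibition above about 80%, whatever the replicate mean, limit read from the data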
TIM10 inh: growth inhibitors of isogenic TIM10 control yeast, primary screen, counter-screen for tim10-1 yeast inhibitor project, luminescence, uHTS | inhibition, % at 10 µM | S. cerevisiae TIM10 strain growth, BacTiter-Glo luminescence, 24 h | actives 1.4% (n = 330,000);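 active means inhibition of 40% or more at the single tested concentration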;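 further: wild-type TIM10 isogenic control strain grown at permissive 25 °C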
tim10-1 inh: growth inhibitors of tim10-1 mutant yeast, primary screen, luminescence, uHTS; S. cerevisiae tim10-1 ts strain growth, BacTiter-Glo, 24 h; inhibition, % at 20 µM; actives 2.2% (n = 330,000);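 active means inhibition of at least 40%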;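 further: mutant grown at 25 °C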
V-ATPase pHluor: regulators of yeast V-ATPase proton pumping, primary screen, pHLuorin cytosolic pH fluorescence. response, % at 10 µM. S. cerevisiae. actives 0.37% (n = 350,000); in the data active means response mostly above about 7.3%, no sharp cut-off; inactive means mostly below about 5.4%; further: actives read high
tim23-1 inh: growth inhibitors of tim23-1 mutant yeast, primary screen, luminescence, uHTS | S. cerevisiae tim23-1 growth, BacTiter-Glo luminescence, 24 h | inhibition, % at 20 µM | actives 1.3% (n = 330,000) | AID 463212, 2010;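 active means growth inhibition of the mutant yeast at or above 50%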;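 further: temperature-sensitive mutant grown at 25 °C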
tim10-1 conf: growth inhibitors of tim10-1 mutant yeast, confirmation, single concentration, luminescence, S. cerevisiae. AID 463213, 2010. inhibition, % at 20 µM. shares compounds with tim10-1 inh. actives 56% (n = 7,400). S. cerevisiae tim10-1 ts strain growth, BacTiter-Glo, 24 h;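 active means inhibition of yeast growth at or above a set limit in either of two repeat tests at 20 µM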;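 further: tim10-1 mutant grown at permissive 25 °C to find synthetic lethal compounds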
A number is an active result; n = inactive; x = not tested or not shown. Sampled rows, rich in hits. Any-hit rate of the full collection: about 3.7%.

SMILES	PfHsp90 set2	TIM10 inh	tim10-1 inh	V-ATPase pHluor	tim23-1 inh	tim10-1 conf
Cc1[nH]c2ccccc2c1C(C[N+](=O)[O-])c1cccc(O)c1 (stereo unspecified)	x	n	n	n	n	x
CC(C)OCCCn1c(-c2ccco2)nc2nc3ccccc3nc21	x	n	n	n	n	x
COc1ccc(Sc2cnn(-c3ccccc3)c(=O)c2Cl)cc1	n	n	48	n	n	45
CC[n+]1c(C)sc2c(C)cc(C)cc21	n	n	42	n	n	34
Cc1ccccc1OCC(=O)NNC(=S)NC(=O)c1ccccc1[N+](=O)[O-]	n	n	42.0	n	n	n
Cc1oc(=O)c(NC(=O)c2ccc(Cl)cc2)cc1C(=O)c1ccccc1	n	n	56	n	n	57
COC(=O)c1ccc(OC(=O)CS(=O)c2ccccc2[N+](=O)[O-])cc1 (stereo unspecified)	n	n	55	n	n	36
CCOC(=O)C1=C(O)c2ccccc2C(=O)/C1=C\c1ccc(CC)cc1	n	x	x	n	x	x
C=CCn1c(CCn2c3ccccc3c3ccccc32)n[nH]c1=S	n	n	43.4	n	n	36.5
CC(Oc1cccc2ccccc12)C(=O)N/N=C/c1cccnc1 (stereo unspecified)	n	n	43.9	n	n	n
CN(C(=O)CSc1nncc2ccccc12)c1ccccc1	x	n	n	x	n	x
Cc1occc1-c1nnc(SCC(=O)Nc2ccccc2N2CCCCC2)n1C	n	n	47	n	n	n
COc1cc2c(c(OC)c1OC)-c1ccc(NCc3ccccc3)c(=O)cc1C(NC(C)=O)CC2 (stereo unspecified)	x	x	x	n	x	x
Cc1cnc(C2OCCO2)c2cccc([N+](=O)[O-])c12	x	x	x	n	x	x
Cc1ccccc1C(=O)NNC(=S)NC(=O)c1cccs1	n	n	53.1	n	n	n
CN(C)CCCN(C(=O)c1ccc(S(=O)(=O)N2CCCCCC2)cc1)c1nc2cc3c(cc2s1)OCO3	x	x	x	n	x	x
COc1ccccc1/C=C/C1(C(=O)NC2CCCC2)CC(=O)N1c1ccc(C)cc1 (stereo unspecified)	n	n	n	n	n	x
CCN(C(=O)CSc1ncccc1C(=O)OC(C)C)c1cccc(C)c1	x	n	42	n	n	n
CCN(CC)S(=O)(=O)c1ccc(N2CCCC2)c(NS(=O)(=O)c2ccc(F)cc2)c1	n	n	40	n	n	n
CCc1nc2ccc(C(=O)NCCc3ccc(OC)cc3)cc2nc1CC	n	n	40.5	n	n	n
O=C(c1ccc([N+](=O)[O-])cc1)N(Cc1ccccc1)c1ccccn1	n	n	n	n	n	x
CCOc1cc2c(C#N)c(N3CCCC3)nc(N)c2c(N)n1	n	n	n	n	n	x
C/C(=N/Nc1ccc([N+](=O)[O-])cc1)c1ccc(C)cc1C	n	n	42	n	n	n
CCN(C1CCCCC1)S(=O)(=O)c1cc(C)ccc1OC	n	n	42.5	n	n	n
O=C(COc1cccc2cccnc12)N/N=C/c1ccccc1O	n	n	n	n	n	x
SMILES	PfHsp90 set2	TIM10 inh	tim10-1 inh	V-ATPase pHluor	tim23-1 inh	tim10-1 conf
Cc1ccccc1NC(=S)N(Cc1cccnc1)Cc1ccco1	n	n	n	n	n	x
COc1ccc(C2=NN(CCC(=O)NCc3cccs3)C(=O)CC2)cc1	n	n	n	n	n	x
N/C(=N\OC(=O)c1ccc([N+](=O)[O-])cc1)c1cccnc1	n	n	40.2	n	n	37.4
COc1cc(OC)c2c3c(c(C4CCCCC4)nc2c1)CCC3	n	n	52	n	n	30
N/C(=N\OC(=O)C1CCCCC1)c1cccc([N+](=O)[O-])c1	n	n	47.3	n	n	49.0
O=C(NC(=S)Nc1ccccc1N1CCCC1)c1ccc([N+](=O)[O-])cc1	n	n	57	n	n	42
CCC(NC(=S)NCc1ccc(F)cc1)c1ccc(C(C)C)cc1 (stereo unspecified)	n	n	n	n	n	x
CC(C)(C)C(=O)Nc1ccccc1C(=O)Nc1cccnc1	n	n	n	n	n	x
Cc1nc(N2CCOCC2)nc(Oc2ccccc2)c1[N+](=O)[O-]	n	n	n	n	n	x
CCOC(=O)c1cnc(-n2nc(C)cc2C)nc1NNc1ncc(-c2ccccc2)cn1	x	n	54	x	n	n
